ChEMBL document CHEMBL4513216, “Probing the Open Global Health Chemical Diversity Library for Multistage-Active Starting Points for Next-Generation Antimalarials” (ACS Infect Dis, 2020)
The campaign covered roughly 68,000 compounds. About 2,700 (4%) showed an effect of 50% or more. Many of the other results were omitted from the sample, so strong results are more common in it than they were.

The molecules below were run on Plasmodium berghei (assay: Screen against P. berghei liver stage (PbLuc), transformed with Luciferase, at 2uM). Conditions: tested at 2 uM.
Format: functional, HepG2

Row | Structure (SMILES) | INHIBITION [%]
1 | Cc1cc(C(=O)N2CCN(c3nc4c(C)cccc4s3)CC2)no1 | 7.72
2 | CN1CCN([C@@H]2CN(C(=O)c3cc4cccc(F)c4[nH]3)C[C@H]2O)CC1 | -17.65
3 | O=C(O)c1c(-c2cccnc2)ncc2c1CCN(CC1CCOC1)C2 (stereo not drawn) | 21.13
4 | CN(C)c1cc(C(=O)N2CCCCC2CNS(C)(=O)=O)ccn1 (stereo not drawn) | 53.11
5 | COc1ccc2c(c1)C1(CCN(Cc3nccs3)CC1)N(C)CC2 | 13.75
6 | Cc1cnn(CC2CCCN2C(=O)Cc2n[nH]c3ccccc23)c1 (stereo not drawn) | 3.9
7 | COc1ccc(C(C(=O)O)N2CCC(Cn3cccn3)CC2)cc1F (stereo not drawn) | 15.46
8 | Cc1cc(C(=O)NC(C)Cc2cccc(Cl)c2)n(C)n1 (stereo not drawn) | -16.65
9 | Cn1cncc1CN1C[C@@H]2OCCN(c3ncccn3)[C@@H]2C1 | 25.02
10 | N#CC1(NC(=O)CNCCn2cccn2)CCCCC1 | -45.11
11 | CN(CCn1cccn1)S(=O)(=O)c1cccc(F)c1C#N | -2.19
12 | CSCc1noc(Cn2ncn3cccc3c2=O)n1 | 46.15
13 | Cc1ccc(CC(=O)N2CCC(Nc3cccnn3)CC2)s1 | 50.75
14 | Cc1cnc(N2CCOC(C(=O)NCc3ccccc3)C2)s1 (stereo not drawn) | 10.03
15 | CN(C)CCN1C[C@@H]2CN(S(=O)(=O)c3ccccc3)C[C@@H]2C1=O | 19.16
16 | Cc1c[nH]cc1C(=O)N1CCN(CCc2cccs2)CC1 | -14.3
17 | CC(=O)N1N=C(c2ccco2)OC1C(=O)NCCc1ccc(O)cc1 (stereo not drawn) | 20.42
18 | O=C1CC[C@@H](C(=O)N2CCc3[nH]nc(COc4cccc(Cl)c4)c3C2)N1 | 51.85
19 | CC1CN(C(=O)CN(Cc2ccco2)Cc2cccs2)CCO1 (stereo not drawn) | 26.78
20 | COc1cccc(S(=O)(=O)NC(=O)COc2c(C)cccc2C)c1 | 60.31
21 | O=C(c1cc(Cl)c[nH]1)N1CCN(CCc2ccccn2)CC1 | -5.61
22 | CCc1nc(CN2CCCC(N(C)CCc3cccs3)C2)no1 (stereo not drawn) | -14.04
23 | CC(C)c1nnc2n1CCN(C(=O)c1ccc3c(c1)COC3)C2 | 57.75
24 | COCCNc1ccc(CC2CCCN(Cc3c[nH]cn3)C2)nn1 (stereo not drawn) | -35.23
25 | c1ccc(CCCN2CCCC2Cn2cncn2)cc1 (stereo not drawn) | 1.63
26 | c1ccc(OCc2nnn3c2CN(c2ncccn2)CCC3)nc1 | -7.52
27 | COCC1Cn2nnc(-c3cnn(C)c3)c2CN1Cc1cccs1 (stereo not drawn) | -34.95

Row | Structure (SMILES) | INHIBITION [%]
28 | CC[C@H]1N(Cc2ccco2)CCC[C@]12CCC(=O)N2C | 23.26
29 | Cc1cccc(CN2CCc3ncnc(-c4ccsc4)c3CC2)n1 | -1.33
30 | Cc1ccc(CN2C[C@@H](N(C)C)[C@H]3OCCC[C@H]32)o1 | 39.57
31 | Cc1nn(C)c(N(C)C)c1CNCCC(=O)NC1CCCCC1 | 68.24
32 | CN(CC(=O)Nc1ccc(Br)cn1)C(=O)C(C)(C)C | 8.42
33 | Cc1cc(CN2CCC(CNC(=O)CN3CCCCCC3)C2)[nH]n1 (stereo not drawn) | 63.17
34 | O=C(O)c1cc(-c2ccoc2)cc(S(=O)(=O)N2CCSCC2)c1 | 7.09
35 | NCC1CN(C(=O)c2cccc(-n3cccn3)c2)CCO1 (stereo not drawn) | 45.82
36 | c1ccc(Cc2nc(CNC3CCOC4(CCOCC4)C3)no2)cc1 (stereo not drawn) | 1.06
37 | Cc1cccc(CN2C[C@@H]3CC[C@H]2CN(Cc2[nH]cnc2C)C3)n1 | 25.68
38 | O=C(NCC1CC1)C1CN(Cc2cccs2)Cc2ccnn2C1 (stereo not drawn) | 23.53
39 | CNc1cccc(C2CCCN(C(=O)c3ccncc3)C2)n1 (stereo not drawn) | 52.89
40 | COc1ccc(CCNC(=O)N2CCCC(c3nncn3C)C2)cc1 (stereo not drawn) | 55.45
41 | CS(=O)(=O)N1CCC(NC(=O)COc2ccc(Cl)cc2)CC1 | 54.86
42 | CCC(C)c1noc(C2CCN(C(=O)c3cccs3)CC2)n1 (stereo not drawn) | -50.86
43 | CN1CCc2cc(C(=O)N(C)C)c(NCC3CC3)nc2CC1 | 23.97
44 | Cc1noc(C)c1CCC(=O)N1CCCC(n2ccnc2C)C1 (stereo not drawn) | 11.18
45 | O=C(NC1CCCC1)[C@@H]1C[C@@H]2CCN(Cc3ccoc3)C[C@H]2O1 | 3.18
46 | CCOc1ncnc2c1CCN(S(=O)(=O)CC)CC2 | 8.41
47 | c1ccc(C(OCCNC2CCc3ncnn3C2)c2ccccc2)cc1 (stereo not drawn) | 64.71
48 | CC(C)c1noc(CCC(=O)NC2CCS(=O)(=O)C2)n1 (stereo not drawn) | 17.19
49 | Cn1ncc2c(=O)[nH]c(CN3CCCC3CC3CCCCC3)nc21 (stereo not drawn) | -5.15
50 | CCc1ccc(CN(C)Cc2nc(-c3cnccn3)no2)nc1 | -16.76
51 | O=C(N[C@@H]1CN(Cc2ccco2)[C@@H]2CCCO[C@@H]21)c1cscn1 | -2.81
52 | Cc1nc(C2CCCN2C(=O)Cc2ccc(F)cc2)nc(O)c1C (stereo not drawn) | 46.57
53 | COC(=O)C(c1cc(F)ccc1F)N(C)C(=O)c1ccnc(C)n1 (stereo not drawn) | -12.91
